Columns and labels:
Details in all cases: concentration: 1 μM, replicates: in singlicate; n = 1
[1] = system: T1, MST2
T1 construct: gene STK3

[2] = system: T2, MST3
T2 construct: gene STK24

[3] = system: MST4
[4] = system: MTOR
[5] = system: MUSK
[6] = system: MYLK2
[7] = system: MYLK4
[8] = system: MYLK
[9] = system: MYO3A
[10] = system: MYO3B
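Note: KINOMEscan kinase panel screen.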

Row | SMILES | %Inh [1] [%] | %Inh [2] [%] | %Inh [3] [%] | %Inh [4] [%] | %Inh [5] [%] | %Inh [6] [%] | %Inh [7] [%] | %Inh [8] [%] | %Inh [9] [%] | %Inh [10] [%]
1 | Cc1cccc(-c2nc(Nc3cccc(C(N)=O)c3)c3ccccc3n2)n1 [GW876019] | 20 | 0 | 0 | 35 | 0 | 0 | 0 | 28 | 11 | 20
2 | COc1ccc(Nc2nccc(NCCNC(=O)Nc3ccccc3F)n2)cc1 [GSK1379901] | 0 | 0 | 0 | 22 | 15 | 0 | 0 | 15 | 12 | 0
3 | COC(=O)c1c(-c2ccccc2)c2cc(C(=O)O)ccc2c(=O)n1Cc1ccccc1 | 12 | 0 | 9 | 25 | 0 | 8 | 0 | 0 | 0 | 0
4 | Cn1ccc2ncnc(Oc3cccc(C(=O)Nc4ccccc4)c3)c21 | 13 | 20 | 7 | 0 | 0 | 0 | 4 | 0 | 0 | 4
5 | COc1cccc(NC(=O)NC2CCN(c3ccnc(Nc4ccc(F)cc4)n3)C2)c1 (stereo not shown) [GSK1379721] | 17 | 0 | 0 | 19 | 0 | 1 | 6 | 0 | 25 | 6
6 | Cn1ccc2ncnc(Oc3ccc(Nc4nc5ccccc5[nH]4)cc3)c21 | 5 | 0 | 0 | 0 | 21 | 0 | 0 | 0 | 0 | 0
7 | CS(=O)(=O)c1ccc(-c2nc3n(c2-c2ccncc2)CCC3)cc1 [SKF-105942] | 0 | 0 | 0 | 0 | 12 | 0 | 4 | 17 | 25 | 77
8 | CN(C)CCN(C)C(=O)c1cc(-c2ccncc2)c(-c2ccc(Cl)c(O)c2)o1.Cl.Cl [SB-710397] | 0 | 0 | 0 | 33 | 18 | 11 | 0 | 10 | 0 | 0
9 | Cl.c1ccc(-c2n[nH]cc2-c2ccnc(-c3ccc(CN4CCOCC4)cc3)c2)nc1 [GW776245] | 0 | 0 | 0 | 42 | 1 | 10 | 0 | 2 | 0 | 1
10 | CCn1c(-c2cccnc2O)nc2cnccc21 [SB-736715] | 23 | 0 | 0 | 0 | 0 | 15 | 0 | 0 | 0 | 3
11 | Cc1ccc(NC(=O)Nc2cc(C(C)(C)C)nn2-c2ccccc2)cc1 [GSK1014915] | 23 | 5 | 13 | 30 | 17 | 9 | 4 | 11 | 0 | 0
12 | Cc1cc(NCC(c2ccccc2)c2ccccc2)nc(NCc2ccc(C(F)(F)F)cc2)n1 [GW497681] | 0 | 3 | 0 | 1 | 0 | 0 | 0 | 15 | 34 | 0
13 | Cc1cc(-c2ccc3c(c2)CC[C@@H](N[C@@H](C)c2ccccc2)C3)cnc1N.Cl [GW412617] | 15 | 0 | 0 | 14 | 28 | 21 | 8 | 10 | 0 | 0
14 | COc1cccc(-c2cc(-c3c[nH]nc3-c3ccccn3)ccn2)c1 [GW680338] | 0 | 0 | 30 | 33 | 0 | 0 | 9 | 0 | 8 | 3
15 | O=C(Nc1ccccc1)Nc1cccc(Oc2ccc3nccn3n2)c1 | 0 | 3 | 0 | 21 | 0 | 0 | 0 | 0 | 0 | 0
16 | Cc1ccc(NC(=O)Nc2cccc(Cl)c2)cc1-c1ccc(C(=O)Nc2ccncc2)cc1 [GSK1398468] | 0 | 0 | 0 | 9 | 5 | 9 | 13 | 8 | 100 | 0

From PMC5540273 (PLoS ONE, 2017)
